Consider 4 compounds from PubChem BioAssay (EPA / NIEHS).

Test [1] in a line: ATG_GRE_CIS: Attagene CIS-FACTORIAL HepG2 Assay for human Glucocorticoid Response Elements (GRE) (AID 2282947). The settings on record: HepG2 GRE cis-reporter, Attagene multiplex mRNA; actives raise or lower the signal. The procedure, abridged: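 Reporter transcripts read by RT-PCR with capillary electrophoresis fluorescence after a 24 h chemical exposure of HepG2 cells transiently transfected with multiple cis-element reporter units. Gain or loss fitted against DMSO.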

A short description of test [2]: ATG_M_32_CIS: Attagene CIS-FACTORIAL HepG2 Assay for M32 Transcription Factor (Internal Marker) (AID 2282949).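 Further: background control marker of the multiplexed CIS panel rather than a real target.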 Particulars: HepG2 Attagene cis-factorial M32 reporter, mRNA; actives raise or lower the signal. The procedure, abridged: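 HepG2 transfectants (cis-regulated reporter transcription units) dosed 24 h. Reporter mRNA by RT-PCR plus CE, analysed as gain or loss relative to DMSO.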

Test [3] is described as follows: ATG_M_06_CIS: Attagene CIS-FACTORIAL HepG2 Assay for M06 Transcription Factor (Internal Marker) (AID 2282950). The settings on record: HepG2 Attagene CIS-FACTORIAL M06 internal marker reporter; actives raise or lower the signal. The gist of the method: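 Fluorescence-labelled RT-PCR products from cis-promoter reporter units, cut with HpaI and resolved by capillary electrophoresis, give the signal. Cells are human HepG2, dosed for 24 h. Serves as background control, fitted relative to DMSO.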

In test [4] the target is Hypoxia-inducible factor 1-alpha (Homo sapiens) (UniProt Q16665). Briefly: ATG_HIF1a_CIS: Attagene CIS-FACTORIAL HepG2 Assay for human Hypoxia Inducible Factor 1 (HIF1A) (AID 2282951). The settings on record: HepG2 Attagene cis-factorial HIF1a reporter transcription; actives raise or lower the signal. The procedure, abridged:
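Measures endogenous transcription-factor activity through cis-regulated reporter mRNA in HepG2. Cells dosed 24 h; transcripts quantified by RT-PCR with 6-FAM-labelled products separated by capillary electrophoresis; DMSO serves as negative control.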

The target in test [5] is Hepatocyte nuclear factor 6 (Homo sapiens) (UniProt Q9UBC0). Nature of the test: ATG_HNF6_CIS: Attagene CIS-FACTORIAL HepG2 Assay for human Hepatocyte Nuclear Factor 6 (HNF6) (AID 2282952). Particulars: HepG2 Attagene cis-factorial HNF6 reporter transcription; actives raise or lower the signal. The procedure, abridged: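 Endogenous factor activity read in transiently transfected HepG2 via promoter-regulated reporter transcripts. RNA harvested 24 h post-dosing, reverse-transcribed, PCR-amplified, FAM-labelled, HpaI-digested and resolved by capillary electrophoresis; fitted in both directions against DMSO.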

Test [6] is described as follows: ATG_MRE_CIS: Attagene CIS-FACTORIAL HepG2 Assay for human Metal Responsive Element (MRE) (AID 2282954). The settings on record: HepG2 MRE cis-reporter transcription, Attagene multiplex; actives raise or lower the signal. The procedure, abridged: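 Endogenous MRE-dependent transcription read as reporter mRNA in transiently transfected human HepG2 cells at 24 h. RNA reverse-transcribed, PCR-amplified, labelled and resolved by capillary electrophoresis; gain or loss relative to DMSO.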

Test [7] concerns the target Paired box protein Pax-6 (Homo sapiens) (UniProt P26367). Nature of the test: ATG_Pax6_CIS: Attagene CIS-FACTORIAL HepG2 Assay for human Paired Box 6 (PAX6) (AID 2282956). The settings on record: HepG2 CIS-FACTORIAL PAX6 reporter transcription, RNA readout; actives raise or lower the signal. The procedure, abridged: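 Fluorescent RT-PCR products separated by capillary electrophoresis report PAX6-linked promoter mRNA in HepG2 cells 24 h post-dose. Curves fitted bidirectionally, DMSO as negative control.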

A short description of test [8]: ATG_PXRE_CIS: Attagene CIS-FACTORIAL HepG2 Assay for human Pregnane X Receptor Element (PXRE) (AID 2282957). The settings on record: HepG2 Attagene CIS-FACTORIAL PXRE reporter, mRNA; actives raise or lower the signal. The procedure, abridged: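 Reporter transcripts under endogenous PXR-responsive cis-regulation quantified from total RNA of transfected HepG2 cells 24 h post-dosing, via RT-PCR with fluorescent primer extension and capillary electrophoresis. Gain or loss of signal fitted against DMSO baseline.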

Test [9] is described as follows: ATG_PPRE_CIS: Attagene CIS-FACTORIAL HepG2 Assay for human Peroxisome Proliferator-activated Response Element (PPRE) (AID 2282958). The settings on record: HepG2 PPRE cis-element reporter, Attagene transcription factor profiling; actives raise or lower the signal. The procedure, abridged: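 Cells are first transfected transiently with the multiplexed reporter library, then dosed for 24 h. Total RNA is reverse-transcribed, amplified, fluorescently end-labeled and HpaI-cut before capillary electrophoresis; activity is fitted bidirectionally against DMSO controls.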

The nature of test [10]: ATG_RORE_CIS: Attagene CIS-FACTORIAL HepG2 Assay for human RAR-related Orphan Receptor Element (RORE) (AID 2282959). The settings on record: HepG2 Attagene cis-factorial RORE reporter, mRNA; actives raise or lower the signal. The gist of the method: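 Cells were HepG2 carrying transfected cis-regulated reporter constructs, dosed for 24 hours. Total RNA was reverse-transcribed and reporter cDNA amplified, fluorescently labeled and sized by capillary electrophoresis. Activity was fitted bidirectionally relative to DMSO.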

A short description of test [11]: ATG_Sox_CIS: Attagene CIS-FACTORIAL HepG2 Assay for human SRY-box transcription factor (SOX) (AID 2282960). Particulars: HepG2 Attagene cis-factorial SOX reporter, mRNA; actives raise or lower the signal. The procedure, abridged: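 Transient MRTU transfection of HepG2; 24 h compound incubation; TriZol RNA, oligo(dT) RT, PCR, 6-FAM primer extension, HpaI cut, CE. Bidirectional fit, DMSO = baseline.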

Test [12] concerns the target Transcription factor Sp1 (Homo sapiens) (UniProt P08047). Nature of the test: ATG_Sp1_CIS: Attagene CIS-FACTORIAL HepG2 Assay for human Specificity Protein 1 (Sp1) (AID 2282961). Particulars: HepG2 Sp1 cis-reporter transcription, actives raise or lower the signal. The procedure, abridged: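 Endogenous Sp1 activity was gauged in human liver HepG2 cells bearing transfected reporter units under a cis-regulating promoter. After 24 h dosing, reporter mRNA was quantified by RT-PCR with capillary electrophoresis, and activity fitted bidirectionally versus DMSO.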

Test [13] is described as follows: ATG_SREBP_CIS: Attagene CIS-FACTORIAL HepG2 Assay for human Sterol Regulatory Element Binding (SREBP) (AID 2282962). The settings on record: HepG2 Attagene cis-factorial SREBP reporter, mRNA; actives raise or lower the signal. The gist of the method:
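Endogenous factor activity is measured in HepG2 through multiplexed reporter units under cis-element control. Following a 24 h incubation, reporter transcripts are reverse-transcribed, PCR-amplified and sized by capillary electrophoresis; activity is fitted in both directions relative to DMSO.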

Test [14] addresses Signal transducer and activator of transcription 3 (Homo sapiens) (UniProt P40763). Briefly: ATG_STAT3_CIS: Attagene CIS-FACTORIAL HepG2 Assay for human Signal Transducer and Activator of Transcription 3 (STAT3) (AID 2282963). The settings on record: HepG2, Attagene cis-factorial STAT3 reporter transcription; actives raise or lower the signal. The gist of the method: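 Readout is reporter transcript quantified by RT-PCR and capillary electrophoresis, with 6-FAM primer extension and HpaI digestion. Total RNA is taken 24 h after dosing transiently transfected HepG2 carrying cis-regulated reporter units. Bidirectional fit against DMSO.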

Test [15] can be described thus: ATG_TA_CIS: Attagene CIS-FACTORIAL HepG2 Assay for human TA Basal Promoter (AID 2282964). The settings on record: HepG2 Attagene CIS-factorial TA basal promoter reporter; actives raise or lower the signal. The procedure, abridged:
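Multiplexed mRNA reporter assay, HepG2, 24 h. Reporter cDNA amplified, 6-FAM primer-extended, HpaI-cut, CE-sized; DMSO = negative control and baseline.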

Test [16] can be described thus: ATG_TCF_b_cat_CIS: Attagene CIS-FACTORIAL HepG2 Assay for human T-Cell-Factor with beta-catenin (TCF/b-cat) (AID 2282965). Particulars: HepG2 TCF/beta-catenin cis-reporter transcription, actives raise or lower the signal. The gist of the method:
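Measured: reporter mRNA in HepG2 transiently transfected with cis-promoter reporter units, 24 h after chemical addition. Fitting was bidirectional, DMSO as negative control.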

Test [17] can be described thus: ATG_ISRE_CIS: Attagene CIS-FACTORIAL HepG2 Assay for human Interferon Regulatory Factor 1 (IRF1) binding to an Interferon-Stimulated Response Element (ISRE) (AID 2282948). Particulars: HepG2 ISRE cis-reporter (Attagene), mRNA transcription readout; actives raise or lower the signal. The procedure, abridged:
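Multiplexed mRNA reporter readout in human liver HepG2 cells: cis-element-driven reporters transfected, compound added for 24 h, transcripts amplified, fluorescently labelled and sized by capillary electrophoresis; curve fitting bidirectional against DMSO.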

For test [18], the target named is Heat shock factor protein 1 (Homo sapiens) (UniProt Q00613). Briefly: ATG_HSE_CIS: Attagene CIS-FACTORIAL HepG2 Assay for human Heat Shock Transcription Factor 1 (HSE) (AID 2282953). Particulars: HepG2 HSE cis-reporter, Attagene RNA transcription; actives raise or lower the signal. The gist of the method: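 After a 24 h incubation with test chemical, transfected HepG2 cells were harvested for RNA; reporter transcripts were measured by RT-PCR and capillary electrophoresis. Values reflect gain or loss of signal relative to DMSO.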

Test [19] is described as follows: ATG_PBREM_CIS: Attagene CIS-FACTORIAL HepG2 Assay for human Phenobarbital-responsive Enhancer Module (PBREM) (AID 2282955). The settings on record: HepG2 PBREM cis-reporter, Attagene multiplexed transcription; actives raise or lower the signal. The procedure, abridged: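 Fluorescence of labelled reporter cDNA fragments, resolved by capillary electrophoresis, gives mRNA induction in transfected HepG2 cells treated for 24 h; DMSO serves as negative control and baseline.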

Each structure is given as a SMILES string. Activity calls are given as the source filed them. How the source made its calls: active means hit-call score of the fitted dose curve at least 0.9, where 1 is the maximum; inactive means score below 0.9.

Hypoxia-inducible factor 1-alpha (Homo sapiens), sequence (Q16665 whole entry, looked up): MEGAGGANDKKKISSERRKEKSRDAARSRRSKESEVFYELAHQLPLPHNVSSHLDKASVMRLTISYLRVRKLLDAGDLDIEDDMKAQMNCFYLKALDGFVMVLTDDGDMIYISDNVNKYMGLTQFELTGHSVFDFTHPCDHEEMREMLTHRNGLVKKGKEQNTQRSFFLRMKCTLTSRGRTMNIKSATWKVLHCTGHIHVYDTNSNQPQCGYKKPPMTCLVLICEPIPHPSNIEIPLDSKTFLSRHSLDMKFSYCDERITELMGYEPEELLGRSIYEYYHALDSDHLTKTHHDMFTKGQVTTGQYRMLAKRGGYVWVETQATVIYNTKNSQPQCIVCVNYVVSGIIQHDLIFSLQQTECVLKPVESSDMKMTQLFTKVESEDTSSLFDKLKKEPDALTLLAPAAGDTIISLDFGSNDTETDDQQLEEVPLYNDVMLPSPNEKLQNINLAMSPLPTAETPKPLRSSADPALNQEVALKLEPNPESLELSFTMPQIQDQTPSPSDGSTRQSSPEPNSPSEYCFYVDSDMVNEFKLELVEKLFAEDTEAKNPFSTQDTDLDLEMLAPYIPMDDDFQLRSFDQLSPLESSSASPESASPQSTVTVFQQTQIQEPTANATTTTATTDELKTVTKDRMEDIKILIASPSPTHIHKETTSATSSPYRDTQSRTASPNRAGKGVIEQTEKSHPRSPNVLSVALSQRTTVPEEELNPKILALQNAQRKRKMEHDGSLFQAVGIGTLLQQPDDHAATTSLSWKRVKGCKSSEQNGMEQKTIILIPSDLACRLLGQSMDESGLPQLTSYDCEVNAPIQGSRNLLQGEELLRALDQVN
Paired box protein Pax-6 (Homo sapiens), sequence (P26367 whole entry, looked up): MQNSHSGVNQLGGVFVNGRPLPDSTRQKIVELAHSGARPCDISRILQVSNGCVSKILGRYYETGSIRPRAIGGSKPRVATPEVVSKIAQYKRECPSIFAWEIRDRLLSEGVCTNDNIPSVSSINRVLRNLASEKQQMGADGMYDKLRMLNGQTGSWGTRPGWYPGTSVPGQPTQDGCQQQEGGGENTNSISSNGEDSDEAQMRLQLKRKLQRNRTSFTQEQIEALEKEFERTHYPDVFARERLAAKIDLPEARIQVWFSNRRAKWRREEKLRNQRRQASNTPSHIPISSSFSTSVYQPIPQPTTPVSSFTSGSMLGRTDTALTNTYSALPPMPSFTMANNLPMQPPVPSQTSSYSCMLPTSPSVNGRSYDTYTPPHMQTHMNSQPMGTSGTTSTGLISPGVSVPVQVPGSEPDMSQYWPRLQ
Signal transducer and activator of transcription 3 (Homo sapiens), sequence (P40763 whole entry, looked up): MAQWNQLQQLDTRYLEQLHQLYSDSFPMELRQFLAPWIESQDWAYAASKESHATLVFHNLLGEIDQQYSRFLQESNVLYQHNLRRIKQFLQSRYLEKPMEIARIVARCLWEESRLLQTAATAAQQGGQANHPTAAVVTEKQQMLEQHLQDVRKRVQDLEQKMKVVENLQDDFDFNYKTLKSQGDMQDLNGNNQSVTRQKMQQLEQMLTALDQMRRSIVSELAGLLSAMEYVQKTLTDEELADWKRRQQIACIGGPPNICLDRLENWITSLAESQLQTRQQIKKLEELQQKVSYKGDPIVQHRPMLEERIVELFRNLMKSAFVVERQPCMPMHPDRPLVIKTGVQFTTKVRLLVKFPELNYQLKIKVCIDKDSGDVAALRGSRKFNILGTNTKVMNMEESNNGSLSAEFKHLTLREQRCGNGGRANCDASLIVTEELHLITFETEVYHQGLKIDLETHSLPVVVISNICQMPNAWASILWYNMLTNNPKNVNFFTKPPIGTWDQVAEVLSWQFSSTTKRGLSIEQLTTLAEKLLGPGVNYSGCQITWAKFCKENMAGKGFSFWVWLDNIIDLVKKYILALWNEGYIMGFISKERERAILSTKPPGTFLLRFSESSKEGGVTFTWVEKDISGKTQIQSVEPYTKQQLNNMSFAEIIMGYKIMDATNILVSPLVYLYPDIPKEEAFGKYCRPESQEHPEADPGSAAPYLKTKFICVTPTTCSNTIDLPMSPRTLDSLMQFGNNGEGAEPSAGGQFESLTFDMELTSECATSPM
Transcription factor Sp1 (Homo sapiens), sequence (P08047 whole entry, looked up): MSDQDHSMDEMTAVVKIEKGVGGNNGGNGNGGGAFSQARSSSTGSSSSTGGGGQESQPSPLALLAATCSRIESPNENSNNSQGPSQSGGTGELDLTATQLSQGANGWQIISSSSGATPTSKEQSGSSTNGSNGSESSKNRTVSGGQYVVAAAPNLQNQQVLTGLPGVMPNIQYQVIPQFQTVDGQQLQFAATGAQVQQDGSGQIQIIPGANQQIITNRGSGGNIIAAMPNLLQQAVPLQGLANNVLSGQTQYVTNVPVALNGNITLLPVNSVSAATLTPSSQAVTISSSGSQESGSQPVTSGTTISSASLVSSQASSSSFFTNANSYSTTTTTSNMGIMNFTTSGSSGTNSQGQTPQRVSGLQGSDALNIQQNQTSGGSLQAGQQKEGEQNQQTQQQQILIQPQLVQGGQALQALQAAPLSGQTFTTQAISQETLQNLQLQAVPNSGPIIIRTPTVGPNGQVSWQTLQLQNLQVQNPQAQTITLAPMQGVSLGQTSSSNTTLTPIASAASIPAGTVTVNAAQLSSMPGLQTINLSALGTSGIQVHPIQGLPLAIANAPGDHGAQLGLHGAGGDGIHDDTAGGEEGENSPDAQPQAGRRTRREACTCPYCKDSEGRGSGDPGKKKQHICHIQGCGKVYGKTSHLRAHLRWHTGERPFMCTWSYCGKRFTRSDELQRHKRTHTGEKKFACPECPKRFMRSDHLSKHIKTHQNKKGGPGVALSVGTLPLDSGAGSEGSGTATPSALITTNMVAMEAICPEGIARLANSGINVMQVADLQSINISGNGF
Hepatocyte nuclear factor 6 (Homo sapiens), sequence (Q9UBC0 whole entry, looked up): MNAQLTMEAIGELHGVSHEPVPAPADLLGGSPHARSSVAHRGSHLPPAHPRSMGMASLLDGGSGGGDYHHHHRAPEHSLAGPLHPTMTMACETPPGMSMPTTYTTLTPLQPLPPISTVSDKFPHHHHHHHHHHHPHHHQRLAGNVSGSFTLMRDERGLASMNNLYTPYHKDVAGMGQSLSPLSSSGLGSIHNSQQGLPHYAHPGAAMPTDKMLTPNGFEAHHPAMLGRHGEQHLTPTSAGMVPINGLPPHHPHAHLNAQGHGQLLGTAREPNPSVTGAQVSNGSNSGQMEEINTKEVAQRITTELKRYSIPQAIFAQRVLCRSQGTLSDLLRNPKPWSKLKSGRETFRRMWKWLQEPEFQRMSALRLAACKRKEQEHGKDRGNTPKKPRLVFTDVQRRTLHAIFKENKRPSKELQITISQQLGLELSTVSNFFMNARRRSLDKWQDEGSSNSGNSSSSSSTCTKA
Heat shock factor protein 1 (Homo sapiens), sequence (Q00613 whole entry, looked up): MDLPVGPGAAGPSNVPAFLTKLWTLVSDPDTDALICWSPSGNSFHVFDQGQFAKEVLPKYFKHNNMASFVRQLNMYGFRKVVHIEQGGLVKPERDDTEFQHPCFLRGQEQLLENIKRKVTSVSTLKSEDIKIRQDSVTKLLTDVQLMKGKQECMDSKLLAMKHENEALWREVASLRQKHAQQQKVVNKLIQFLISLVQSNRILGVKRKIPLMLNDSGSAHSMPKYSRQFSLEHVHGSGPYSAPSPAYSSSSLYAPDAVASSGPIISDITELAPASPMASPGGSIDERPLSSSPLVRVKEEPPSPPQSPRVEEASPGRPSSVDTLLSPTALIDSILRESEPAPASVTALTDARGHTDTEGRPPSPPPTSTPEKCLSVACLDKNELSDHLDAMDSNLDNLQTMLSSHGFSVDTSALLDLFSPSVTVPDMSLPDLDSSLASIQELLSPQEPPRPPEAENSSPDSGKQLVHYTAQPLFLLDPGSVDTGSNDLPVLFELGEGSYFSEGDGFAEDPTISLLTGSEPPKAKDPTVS

For orientation: AC50 means the concentration giving half of the maximal activity seen. For `COc1ccc(CCO)cc1`, the AC50 was 183 µM (active) in [1] and 179 µM (active) in [14]. Besides, the outcome in test [2], in test [3], in [4], in test [5], in test [6] and in test [7] was inactive. The result in test [8], in [9], in [10], in [11], in test [12] and in test [13] was inactive. In addition, the compound was classed as inactive in test [15] and in [16].

For `C/C=C(\C)C(=O)OCCc1ccccc1`, the call in [17], in test [2], in test [3], in [4], in test [5] and in [18] was inactive. Besides, the compound was classed as inactive in test [6], in [7], in test [10], in test [11], in test [12] and in test [13]. Further, the result in test [14], in [15] and in test [16] was inactive. In addition, the AC50 in [8] was 27.7 µM (active).

For the compound `CC(O)C1CCCCC1` (configuration not stated), the result in test [17], in test [2], in test [3], in test [4], in test [5] and in [18] was inactive. The compound was called inactive in test [6], in test [19], in [7], in [8], in test [9] and in test [10]. The outcome in [11], in [12], in test [13], in test [14], in test [15] and in test [16] was inactive.

In the case of `CCOC(=O)C1OC1c1ccccc1` (configuration not stated), the compound was called inactive in [1], in test [2], in test [3], in [4], in test [5] and in [6]. Further, the outcome in test [19], in test [7], in test [8], in [10], in test [11] and in [12] was inactive. In addition, the outcome in test [13], in test [14] and in test [15] was inactive. Further, the AC50 was 21.6 µM (active) in test [9] and 48 µM (active) in [16].
